We go through 30 compounds from PubChem BioAssay (NCATS).

A number with no mark means an inactive call. Where a call stands in place of a potency, no number is given. The source made the active and inactive calls. Calls come from the whole dose curve; as a rule, active = well fitted inhibition curve with a large enough effect; inconclusive = small, poorly fitted or top-dose-only effect; inactive = flat fitted curve, though single readings scatter.
Potency is the fitted concentration of half-maximal effect.

In this assay the test system is Nanoluciferase (engineered Oplophorus gracilirostris luciferase). Put plainly: Primary Nanoluciferase (NLuc) qHTS assay for identification of artifact compounds. (AID 1845222). To be noted: NLuc-conditioned medium, Nano-Glo luminescence, 5 min; series mostly up to 54.1 µM. An outline of the steps: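 Compounds are pinned into diluted (1:55) conditioned medium of NLuc-expressing S16 cells and held 15 min at room temperature protected from light. Nano-Glo substrate follows, and luminescence is read 5 min later.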
Consider `CN[C@@H]1[C@@H](O)[C@@H](O[C@@H]2[C@@H](O)[C@H](O[C@H]3O[C@@H]([C@@H](C)NC)CC[C@H]3N)[C@@H](N)C[C@H]2N)OC[C@]1(C)O`, for which the Potency entry is “inactive”.
Turning to `C[N+]1(C)[C@@H]2CC[C@H]1CC(OC(=O)C(O)c1ccccc1)C2` (stereo not given in full), the Potency entry is “inactive”.
For `O=C(c1ccc(F)c(F)c1Nc1ccc(I)cc1F)N1CC(O)([C@@H]2CCCCN2)C1`, the Potency result was “inactive”.
Same read-out and setting: next, `CCNC(=O)[C@@H]1CCCN1C(=O)[C@H](CCCN=C(N)N)NC(=O)[C@H](CC(C)C)NC(=O)[C@@H](CC(C)C)NC(=O)[C@H](Cc1ccc(O)cc1)NC(=O)[C@H](CO)NC(=O)[C@H](Cc1c[nH]c2ccccc12)NC(=O)[C@H](Cc1cnc[nH]1)NC(=O)[C@@H]1CCC(=O)N1`: “inactive”.
On to `CC(CCC1(O)OC2CC3C4CC=C5CC(O[C@@H]6O[C@H](CO)[C@@H](O[C@@H]7O[C@H](CO)[C@@H](O)[C@H](O)[C@H]7O)[C@H](O)[C@H]6O[C@@H]6O[C@@H](C)[C@H](O)[C@@H](O)[C@H]6O)CCC5(C)C4CCC3(C)C2C1C)CO[C@@H]1O[C@H](CO)[C@@H](O)[C@H](O)[C@H]1O` (stereo not given in full), for which the activity, negative = inhibition is 4.58% [at 11.6 µM].
As for `CN([C@H]1c2cc(OCCCC(F)(F)F)ccc2OC(C)(C)[C@@H]1O)S(C)(=O)=O`, the Potency entry was “inactive”.
The same measure, in the same setting: next, `CC1(CO)CCCC2(C)C1C(OC(=O)c1ccccc1)C=C1C(=O)OCC12O` (stereo not given): “inactive”; `Cn1c(NC[C@@H](N)Cc2ccccc2)nc(-c2ccncc2)c(-c2ccc3ccccc3c2)c1=O`: “inactive”.
Same read-out and setting: then `Nc1nc(NCC2CCC(CNS(=O)(=O)c3cccc4ccccc34)CC2)nc2ccccc12` (stereo not given), with “inactive”.
The same measure, in the same setting: next, `COc1ccc(NS(=O)(=O)c2sc3ccc(Cl)cc3c2C)cc1N1CCNCC1`: “inactive”.
For `CCC(=O)c1cc(-c2ccc(Cl)cc2)n(-c2ccc(S(N)(=O)=O)cc2)c1C`, the Potency entry is “inactive”.
Regarding `Cc1nnsc1C(=O)Nc1ccc(-n2nc(C(F)(F)F)cc2C(F)(F)F)cc1`, the Potency entry is “inactive”.
Still for that read-out and setting: then `Cc1cc(C)c(NC(=O)N(Cc2ccc3c(c2)Cc2ccccc2-3)C2CCCCCC2)c(C)c1`, with “inactive”; and `Fc1ccccc1CNCc1ccc(-c2ccnc3[nH]ccc23)cc1`, with “inactive”.
As to `CN(Cc1ccc(C(=O)O)cc1)c1ccc(OCc2c(-c3c(Cl)cccc3Cl)noc2C2CC2)nc1C(F)(F)F`, the Potency result was “inactive”.
The same measure, in the same setting: next, `Cc1nc(C)c2c(n1)N(Cc1ccc(-c3ccccc3-c3nn[nH]n3)cc1)C(=O)CC2`: 21.3 µM (active).
Turning to `N#C[C@@H]1C[C@@H]2C[C@@H]2N1C(=O)[C@@H](N)C12CC3CC(CC(O)(C3)C1)C2`, the Potency result is “inactive”.
On the same count and under the same terms, next, `CCCCOc1ccc(-c2cncc(C(=O)NCc3cccnc3N3CCOCC3)c2)cc1Cl`: “inactive”; `C=CC(=O)N1CCN(C(=O)c2cc(-c3cc(Cl)ccc3Cl)c(Cl)cc2OC)CC1`: “inactive”.
Consider `CC[C@H]1OC(=O)[C@H](C)[C@@H](O[C@H]2C[C@@](C)(OC)[C@@H](O)[C@H](C)O2)[C@H](C)[C@@H](O[C@@H]2O[C@H](C)C[C@H](N(C)C)[C@H]2O)[C@](C)(O)C[C@@H](C)/C(=N/OCOCCOC)[C@H](C)[C@@H](O)[C@]1(C)O`, for which the Potency entry was “inactive”.
Same read-out and setting: next, `C[C@@H](O[C@H]1OCCN(Cc2n[nH]nc2CN(C)C)[C@H]1c1ccc(F)cc1)c1cc(C(F)(F)F)cc(C(F)(F)F)c1`: “inactive”; `Cc1cc(CN)cc(C)c1NC(=O)c1ccc(-c2cc(Cl)ccc2Cl)o1`: “inactive”; `CCCCc1nc(C)c(CC(=S)N(C)C)c(=O)n1Cc1ccc(-c2ccccc2-c2nn[nH]n2)cc1`: 16.9 µM (active).
Same read-out and setting: next, `CC(=O)N1CCN([C@H]2CCN(C(=O)N(C)[C@H](C)c3cc(C(F)(F)F)cc(C(F)(F)F)c3)[C@@H](c3ccc(F)cc3C)C2)CC1`: “inactive”; `CC1(C)SC2C(NC(=O)[C@H](C(=O)O)c3ccsc3)C(=O)N2C1C(=O)O` (stereo not given in full): “inactive”; `Cc1cc(C)c(-c2csc(NC(=O)c3ccccc3)n2)c(C)c1`: “inactive”.
Same read-out and setting: then `COc1c(N2CC3CCCNC3C2)c(F)cc2c(=O)c(C(=O)O)cn(C3CC3)c12` (stereo not given), with “inactive”; and `COc1cc(N2CCN(C(C)=O)CC2)ccc1Nc1ncc(Cl)c(Nc2ccc(N3CCN(C(C)=O)CC3)cc2OC)n1`, with “inactive”.
As to `CN(CC(=O)N(Cc1ccc(C2CCCCC2)cc1)c1ccc(C(=O)O)cc1)S(=O)(=O)c1c(F)c(F)c(F)c(F)c1F`, the Potency result is “inactive”.
Consider `CO[C@@H]1[C@@H](O[C@H]2O[C@@H](C)[C@H](O[C@@H]3C[C@](C)(O)[C@H](O)[C@@H](C)O3)[C@@H](N(C)C)[C@@H]2O)[C@@H](CC=O)C[C@@H](C)[C@@H](O[C@H]2CC[C@H](N(C)C)[C@H](C)O2)/C=C/C=C/C[C@@H](C)OC(=O)C[C@H]1O`, for which the Potency result was “inactive”.
